Source: PubChem BioAssay
ERK EGF block: EGF-driven ERK pathway inhibition | HEK293-V1b, EGF-stimulated phospho-ERK AlphaScreen | Potency, µM (titrated, usually from 11.5 µM), inactives show at the top dose activity change, negative = inhibition, hits mostly inhibitors | 0.41% of 130,000 active | AID 1454; active = well fitted inhibition curve with a large enough effect;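 note: plate controls were stimulated vehicle wells for no effect and unstimulated vehicle basal for full effect; nearly all actives have a fitted effect of over 55% in size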
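V1b-HEK293, 1% FBS o/n; cpd 30 min 37C; EGF 25 nM final, 5 min; lyse 10 min; AlphaScreen beads 5 h RT. Normalized DMSO basal vs EGF max; Hill AC50.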
Numbers without * were called inactive; ! = a repeat was not active; [ ] = dose if it differs, or a comment. The entries come from a sample that favours hits as a whole. Potency is the fitted concentration of half-maximal effect.

SMILES	ERK EGF block
Cc1[nH]c2ccccc2c1/C=N/Nc1ccccc1[N+](=O)[O-]	25µM*
CC(=O)c1ccccc1OC(=O)CCN1C(=O)c2ccccc2C1=O	2%
COc1ccc(Nc2c([N+](=O)[O-])ccc3c2=NC2(CCCCC2)N=3)cc1	14µM*
COc1cc(C)c(CC/C(C)=C/C=C/C(C)=O)c(C)c1C	-12%
COc1cccc([C@@H]2Oc3ccc(Br)cc3C(=O)[C@H]2OC(=O)N[C@H]2CCCc3ccccc32)c1	5%
COc1ccc2c(c1)C(=O)[C@@H](OC(=O)NCCOc1ccccc1)[C@H](c1ccc(OC)c(Br)c1)O2	-12%
CCCC[C@@H]1C[C@H]1C(NC(=O)c1ccco1)c1ccc(Cl)cc1 (stereo not given in full)	0%
CN(C)Cc1ccccc1-c1cc(NC2CC2)ncn1	17%
O=C1CC2(CCCC2)CC(=O)N1CCCCNC[C@H]1COc2ccccc2O1	4%
Cc1cccc(-c2cc(=O)c3cc(Br)ccc3o2)c1	-9%
CN(Cc1ccccc1)c1ccc(C(CC(N)=O)NC(=O)Cc2ccc(Br)cc2)cc1[N+](=O)[O-] (stereo not given)	32µM*
CC1=NN(c2ccccc2)C(=O)C1N=Nc1ccccc1 (stereo not given)	11µM*
C=C(C)C(=O)C1CCCCC1	-12%
Cc1ccc(NC2=C(NC(=O)c3ccccc3)C(=O)c3ccccc3C2=O)cc1Cl	16µM*
CCC/C=C(\CCC)C(NP(=O)(c1ccccc1)c1ccccc1)c1ccc(C(F)(F)F)cc1 (stereo not given)	-4%
COC(=O)[C@@]1(Cc2ccc(OC)cc2)[C@H]2c3cc(C(=O)N(C)C)n(C)c3C[C@H]2CN1C(=O)c1ccccc1	7%
CC#C[C@@]1(O)CC[C@H]2[C@@H]3CCC4=CC(=O)CCC4=C3[C@H](c3ccc(N(C)C)cc3)C[C@]21C	8%[25.7 µM]
CC1=NN(c2ccccc2)C(=O)/C1=C/c1ccc[nH]1	18µM*
COC(=O)N[C@@H](c1cccc(C)c1)[C@@H](C)[N+](=O)[O-]	-4%
CC1(C)CC2C1CCC1(C)OC2(C)CCC1O (stereo not given)	21%
CCn1c(SCc2nc3scc(-c4ccccc4)c3c(=O)[nH]2)nnc1-c1cccs1	25µM*
CC1=NN(C(N)=S)C(=O)C1N=Nc1ccccc1 (stereo not given)	4%
CN(C)c1ccc(/C=C/c2cccc[n+]2[O-])cc1	3%[57.5 µM]
COc1ccccc1N1CCN(/N=C/c2cccc(OC)c2OC)CC1	-9%
Cc1cccc2cc(/C=N/NC(=O)[C@H]3C[C@@H]3c3ccccc3)c(Cl)nc12	-10%[57.5 µM]
SMILES	ERK EGF block
O=[N+]([O-])c1cc(S(=O)(=O)Nc2ccccc2)ccc1N1CCN(c2ccccc2)CC1	0%
COc1cc(C(=O)Nc2ccc(Cl)c([N+](=O)[O-])c2)cc(OC)c1OC	2%
CC1OC(OC2C(OC3C(O[C@H]4CC[C@]5(C)C6C=C[C@]78OC[C@@]9(CC[C@@H](C)[C@H](C)C97)[C@H](O)C[C@@]8(C)[C@]6(C)CC[C@H]5C4(C)C)OC(C)C(O)C3O)OC(CO)C(O)C2O)C(O)C(O)C1O (stereo not given in full)	11µM*
CCNc1ncc2nc(-c3ccccc3)c(=O)n(C3CC3)c2n1	18%
O=C(c1ccncc1)N1CCC2(CC1)CN(c1ccc(-c3ccccc3)cc1)C2	4%
CC[C@]1(c2ccccc2)NC(=O)N(C)C1=O	2%[25.7 µM]
Cc1[nH]c2ccccc2c1/C=N/NC(=S)NC(C)C	-12%
CC1=NN(c2ccccc2)C(=O)/C1=C/c1cccs1	5%
C=CCC(C)(O)C#Cc1ccccc1 (stereo not given)	5%
COCCn1c(=O)c(CCc2ccccc2)nc2cnc(OC)nc21	1%
O=C1CCCCC1C(=O)c1cn(-c2ccc(Cl)c(Cl)c2)nn1 (stereo not given)	2%
COCCNc1nc(C)nc2c1nc(-c1ccccc1)n2C1CCN(Cc2ccccc2)C1 (stereo not given)	4%
O=C(NC(=S)NN1CCCCC1c1cccnc1)c1ccc(Br)cc1 (stereo not given)	14µM*
C=CCN1C(=O)S/C(=C/c2ccsc2)C1=O	2%
Cc1nc(-c2coc3c(O)c(O)ccc3c2=O)cs1	-5%
CCOC(=O)C1=C[C@@]2(CC)CCCN3CCc4c(n1c1ccccc41)C32 (stereo not given in full)	7%
C#C[C@]1(OC(C)=O)CCC2C3CCC4=CC(=O)CCC4C3CC[C@]21C (stereo not given in full)	-8%
NCCC[C@@H](CC(=O)N[C@@H]1CCCC[C@H]1C(=O)N[C@H](CC(=O)N[C@@H](CCC(=O)O)CC(=O)O)Cc1ccccc1)NC(=O)C[C@H](Cc1c[nH]c2ccccc12)NC(=O)[C@@H]1CNCC[C@H]1N	-15%
CN(C)c1ccc(/C=C/C#N)cc1	9%[57.5 µM]
COc1cccc(-c2cc(NCc3cccs3)ncn2)c1	18%
COCCn1c(=O)c(-c2cccc(C#N)c2)nc2cnc(N3CCNCC3)nc21	-12%
COc1cc(/C=N/Nc2ccccc2[N+](=O)[O-])cc(OC)c1O	13%
C[C@@H](C(=O)N[C@@H](CO)Cc1ccccc1)[C@H]1C[C@]1(C)[C@H](NC(=O)OCc1ccccc1)c1ccccc1	8%
CCCOc1ccc(/C=N/NC(=S)Nc2ccccc2[N+](=O)[O-])c(O)c1	2%
Clc1ccccc1CN1CCN(/N=C/c2ccncc2)CC1	-4%
SMILES	ERK EGF block
COc1cccc(CS(=O)(=O)c2ccccc2)c1	-4%
COc1ccc(-c2coc3c(OC)c(OC)cc(O)c3c2=O)cc1	10%
C[C@]12O[C@H]1[C@@H](O)C(Br)=C(CO)[C@H]2O	-6%
CC(=O)c1ccccc1OCC(O)CN1CCN(CCN2C(=O)c3cccc4cccc(c34)C2=O)CC1 (stereo not given)	25µM*
Cc1cccc(Nc2nc(NCc3ccco3)c3ccccc3n2)c1	28µM*
Nc1ccccc1SCc1ccccc1	7%
CCc1ccc(N=c2c([N+](=O)[O-])nn(-c3ccc4c(c3)OCCO4)n2O)cc1	28µM*
CN(C)CCCNCCCNC(=O)/C(=N\O)c1ccccn1	1%
COc1ccc(CCNc2c3ccccc3nc3ccccc23)cc1OC	-7%[57.5 µM]
Nc1ccccc1Sc1ccccc1[N+](=O)[O-]	5%
O=C(O)c1ccc(NC2=C(Cl)C(=O)c3ccccc3C2=O)cc1	10µM*
O=[N+]([O-])c1cccc(-c2ccc(C(=S)N3CCOCC3)o2)c1	2%
O=C(NC(=S)N1CCCCC1)c1cccnc1	-15%[57.5 µM]
COc1ccc(Nc2ccncc2[N+](=O)[O-])cc1	1%
O=C(O)[C@H]1C(=CCO)O[C@H]2CC(=O)N12	-15%
Cc1ccc(C2CC(=O)C=C(Nc3ccc(Cl)cc3)C2)cc1 (stereo not given)	2%
CC1(C)OC2C[C@](O)(C(N)=O)C[C@H](O)[C@H]2O1 (stereo not given in full)	13%
COc1ccc(C(=O)Nc2c(-c3cccs3)c(=O)c3ccccc3n2C)cc1	5.6µM*
Nc1ncnc(Nc2cccc(F)c2)n1	-5%[57.5 µM]
Cc1[nH]c2ccccc2c1/C=N/NS(=O)(=O)c1ccccc1	-10%
COc1ccc(/C=N/NC(=O)c2cccnc2)cc1COc1ccc(NC(C)=O)cc1	1%[57.5 µM]
Cn1cccc1C(=O)N1CCC2(CCCN(Cc3ccncc3)C2)CC1	-8%
